The source of these data is PubChem BioAssay (NCI).

Among the test systems are SR leukemia; RPMI-8226 leukemia; OVCAR-8 ovarian; OVCAR-5 ovarian; OVCAR-4 ovarian; SK-OV-3 ovarian; IGROV1 ovarian; OVCAR-3 ovarian; HS 578T breast; NCI/ADR-RES ovarian; T-47D breast; BT-549 breast; MDA-MB-435 melanoma; SW-620 colon; MCF7 breast; HCT-116 colon; HCC-2998 colon; KM12 colon.
Assay in all cases: NCI-60 one-dose screen, 48 h (100 = growth as untreated, 0 = no growth, -100 = all killed)
Settings in all cases: 10 µM unless noted

The structures appear in SMILES notation. Compounds without any hit were thinned out: in the full panel of roughly 83,000, 20% have a hit.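 Testing used 96-well plates and a 48-hour single-concentration exposure. Example: -40 means 40% of the starting cells died.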 Values without a mark were called inactive. The source made the active and inactive calls. How the source made its calls: active means growth percent below 10; inactive means the rest.

On to `Nc1c(Br)cc2c(c1Br)Cc1cc(Cl)ccc1-2`, for which the growth is 80% with SR leukemia; 105% in the assay with RPMI-8226 leukemia; 96.8% in the assay with OVCAR-8 ovarian; 93.2% in the assay with OVCAR-5 ovarian; 95.1% in the assay on OVCAR-4 ovarian; 82.5% in the assay with SK-OV-3 ovarian. In addition, the growth in the assay on IGROV1 ovarian was 84.3%; in the assay on OVCAR-3 ovarian, 104%; in the assay on HS 578T breast, 91.9%; in the assay with NCI/ADR-RES ovarian, 95.8%; in the assay with T-47D breast, 66%; with BT-549 breast it was 128%. Moreover, the growth in the assay on MDA-MB-435 melanoma is 102%; with SW-620 colon, 98.2%; in the assay on MCF7 breast, 80.6%; in the assay with HCT-116 colon it was 97.1%; in the assay on HCC-2998 colon it was 102%; in the assay on KM12 colon, 98.7%.
For the compound `Cc1nn(-c2cccc(Cl)c2)c(C)c1N=Nc1ccc(Br)cc1`, the growth was 92.7% in the assay on SR leukemia; 95.4% with RPMI-8226 leukemia; 97.4% in the assay on OVCAR-8 ovarian; 94.1% with OVCAR-5 ovarian; 94.5% with OVCAR-4 ovarian; 92.3% in the assay on SK-OV-3 ovarian. For the same compound, the growth in the assay on IGROV1 ovarian was 100%; in the assay on OVCAR-3 ovarian, 112%; in the assay on HS 578T breast, 96.6%; with NCI/ADR-RES ovarian, 105%; with T-47D breast it was 80.5%; with BT-549 breast, 97.6%. The growth in the assay on MDA-MB-435 melanoma was 99.8%; in the assay on SW-620 colon it was 103%; in the assay with MCF7 breast, 89.4%; with HCT-116 colon, 89.5%; in the assay on HCC-2998 colon, 100%; in the assay on KM12 colon, 100%.
Take `COc1cnc2c(c1)C(=O)c1c-2n(CCCN2CCN(C)CC2)c(=O)c2cc(Cl)ccc12`: the growth in the assay on SR leukemia was -9.29% (active); with RPMI-8226 leukemia, 43.5%; in the assay with OVCAR-8 ovarian, 31%; in the assay with OVCAR-5 ovarian, 77.9%; with OVCAR-4 ovarian it was 43.9%; in the assay with SK-OV-3 ovarian, 52.3%. The growth with IGROV1 ovarian is 58.9%; in the assay with OVCAR-3 ovarian, 68.3%; in the assay with HS 578T breast, 54.8%; in the assay on NCI/ADR-RES ovarian, 44.8%; in the assay with T-47D breast, 8.74% (active); with BT-549 breast, 56.5%. The growth is 38% in the assay with MDA-MB-435 melanoma; 1.45% (active) in the assay on SW-620 colon; 20.8% with MCF7 breast; 32% in the assay with HCT-116 colon; 66.8% in the assay on HCC-2998 colon; 45.5% in the assay on KM12 colon.
For the compound `N=C(N)c1ccc(-c2ccc(-c3cccs3)s2)cc1F`, the growth in the assay with SR leukemia was -23.8% (active); in the assay on RPMI-8226 leukemia, -48.1% (active); in the assay with OVCAR-8 ovarian it was -44.4% (active); with OVCAR-5 ovarian, -83.6% (active); in the assay on OVCAR-4 ovarian, -59.1% (active); in the assay with SK-OV-3 ovarian, -100% (active). Further, the growth in the assay with IGROV1 ovarian is -70.6% (active); with OVCAR-3 ovarian it was -77.2% (active); in the assay with HS 578T breast it was -28.1% (active); with NCI/ADR-RES ovarian it was -57.4% (active); in the assay with T-47D breast it was -63.7% (active); in the assay on BT-549 breast it was -80.6% (active). For the same compound, the growth is -81.5% (active) in the assay on MDA-MB-435 melanoma; -62.8% (active) in the assay with SW-620 colon; -68.5% (active) in the assay with MCF7 breast; -47.2% (active) in the assay on HCT-116 colon; -81.2% (active) with HCC-2998 colon; -76.8% (active) in the assay with KM12 colon.
For the compound `CCN(CC)c1ccc(/C=N/NC(=O)c2ccc(S(C)(=O)=O)cc2)c(O)c1`, the growth was 9.02% (active) in the assay with SR leukemia; 21% in the assay on RPMI-8226 leukemia; 16.8% in the assay on OVCAR-8 ovarian; 32.5% in the assay with OVCAR-5 ovarian; 34.7% in the assay on OVCAR-4 ovarian; 39% in the assay with SK-OV-3 ovarian. For the same compound, the growth was 21.2% in the assay with IGROV1 ovarian; 33.4% in the assay on OVCAR-3 ovarian; 68% in the assay on HS 578T breast; 17.8% in the assay on NCI/ADR-RES ovarian; 30% in the assay on T-47D breast; 30.7% in the assay on BT-549 breast. Further, the growth is 37.2% in the assay with MDA-MB-435 melanoma; 33.1% in the assay with SW-620 colon; 8.79% (active) with MCF7 breast; 18.4% with HCT-116 colon; 39.6% with HCC-2998 colon; 25.9% with KM12 colon.
As to `CCN1C(=O)C(C)C=C(C)C=C1C` (centres undefined), the growth in the assay on SR leukemia is 110%; in the assay with RPMI-8226 leukemia, 115%; with OVCAR-8 ovarian, 102%; with OVCAR-5 ovarian, 106%; in the assay with OVCAR-4 ovarian it was 119%; in the assay with SK-OV-3 ovarian, 106%. The growth in the assay with IGROV1 ovarian is 106%; with OVCAR-3 ovarian it was 92.6%; with HS 578T breast, 102%; in the assay with NCI/ADR-RES ovarian, 119%; with T-47D breast it was 102%; with BT-549 breast, 124%. Also, the growth is 114% in the assay with MDA-MB-435 melanoma; 114% in the assay with SW-620 colon; 106% with MCF7 breast; 112% with HCT-116 colon; 103% in the assay with HCC-2998 colon; 100% in the assay on KM12 colon.
For `COc1ccc(-c2nc3c(c(-c4ccc(Cl)cc4)nn3-c3ccccc3)c(-c3ccc(O)cc3)c2C#N)cc1`, the growth with SR leukemia was -29.9% (active); in the assay on RPMI-8226 leukemia, -33% (active); with OVCAR-8 ovarian, 61.3%; in the assay on OVCAR-5 ovarian, 78.9%; in the assay on OVCAR-4 ovarian, 47.5%; in the assay on SK-OV-3 ovarian, 84.5%. Besides, the growth is 72.4% with IGROV1 ovarian; 34.1% with OVCAR-3 ovarian; 24.6% in the assay on HS 578T breast; 54.6% in the assay on NCI/ADR-RES ovarian; 24.6% in the assay with T-47D breast; 54.4% in the assay on BT-549 breast. For the same compound, the growth in the assay on MDA-MB-435 melanoma was 44.3%; in the assay on SW-620 colon, 48.5%; with MCF7 breast, 13.6%; in the assay with HCT-116 colon, 12%; in the assay with HCC-2998 colon it was 70.3%; in the assay on KM12 colon, 34.4%.
In the case of `O=C(CCl)Nc1ccc2c(c1)C(=O)c1ccccc1C2=O`, the growth in the assay with SR leukemia was -10.3% (active); in the assay on RPMI-8226 leukemia it was -59.1% (active); with OVCAR-8 ovarian it was -27.3% (active); with OVCAR-5 ovarian, 18.6%; in the assay on OVCAR-4 ovarian, 36.8%; in the assay with SK-OV-3 ovarian, 54.5%. For the same compound, the growth was -15.6% (active) with IGROV1 ovarian; -87.1% (active) in the assay on OVCAR-3 ovarian; 51.8% in the assay on HS 578T breast; 14.2% in the assay with NCI/ADR-RES ovarian; -71% (active) in the assay with T-47D breast; -45.3% (active) with BT-549 breast. For the same compound, the growth is 13.1% in the assay on MDA-MB-435 melanoma; -78.6% (active) with SW-620 colon; -25% (active) in the assay with MCF7 breast; -28.6% (active) in the assay on HCT-116 colon; 69% in the assay with HCC-2998 colon; 54.9% in the assay with KM12 colon.
